The inhibition is the drop in the measured response relative to a control, in per cent.

This is one part of the list. Active and inactive are the calls of the source.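 How the source made its calls, unless noted: active means at 20 µM dose, 40% or more inhibition averaged across four replicates; inactive means the rest.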

In PubChem BioAssay one finds inhibition, activity and activity, % sensitization data, which are given here for 28 molecules.

The nature of experiment [1]: inhibition of PEG-3 promoter luciferase signal – cell-based, HeLa, luciferase reporter, single concentration, confirmation (AID 602417). Particulars: HeLa PEG-Prom luciferase reporter, luminescence, overnight; at 20 µM; stronger effect = higher value. In general terms: Reporter assays use an easily measured gene product as a stand-in for the process of interest.
The target of experiment [2] is PEG-3 (UniProt Q6IN02). The experiment in a line: inhibition of PEG-3 promoter-driven reporter – cell-based, HeLa, luciferase, CREF/GAPDH counter-screen panel, dose response (AID 624167). The settings on record: CREF/GAPDH counter-screens; HeLa PEG-Prom luciferase reporter, overnight, run 1, dose range 1, at 100 µM (top of the series) unless noted. A general note: A counterscreen serves to expose hits that act by an unwanted route or on another target.

Experiment [3] concerns the target PEG-3 (UniProt Q6IN02). The description is as above. Particulars: CREF/GAPDH counter-screens; HeLa PEG-Prom luciferase reporter, overnight, run 2, dose range 1, at 100 µM (top of the series) unless noted.
Experiment [4] addresses Tumor necrosis factor receptor superfamily member 10B (Homo sapiens) (UniProt O14763). The experiment is described as follows: viability loss of caspase-8 NB7 cells with TRAIL – with/without TRAIL, luminescence panel, confirmation (AID 651596; in the data active means activity above about 50%). The settings on record: NB7 neuroblastoma + caspase-8, TRAIL sensitization, NB7 Caspase-8, with TRAIL, mean of runs, at 10 µM, stronger effect = higher value.

Assay in experiment [5]: as above
Particulars: NB7 neuroblastoma + caspase-8, without TRAIL, NB7 Caspase-8, without TRAIL, mean of runs, at 10 µM.

Experiment [6] can be described thus: HIF-2a driven luciferase blockers, single dose – luminescence, 786-0 RCC cells, confirmation (AID 651580;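 active means mean inhibition across four replicates of at least 40 percent at the single tested concentration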). The settings on record: HIF-2a luciferase reporter luminescence, overnight, at 18.8 µM, stronger effect = higher value.
Experiment [7] is described as follows: HIF-1a luciferase reporter signal reduction – MiaPaCa-2 cells, single concentration, counter-screen for HIF-2a inhibitor project, confirmation (AID 651589;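 active means mean inhibition of the reporter signal across four replicates at the single tested dose of 50% or more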). Particulars: MiaPaCa-2 HIF-1a luciferase reporter, desferoxamine, overnight; at 18.8 µM; stronger effect = higher value.
Experiment [8] relates to Rat fibroblasts (CREF). The experiment in a line: inhibition of PEG-3 promoter-driven reporter – cell-based, HeLa, luciferase, CREF/GAPDH counter-screen panel, dose response (AID 624167). The settings on record: CREF/GAPDH counter-screens; run 1, dose range 1, at 100 µM (top of the series).
Experiment [9] deals with Rat fibroblasts (CREF). The description is as above. The settings on record: CREF/GAPDH counter-screens; run 2, dose range 1, at 100 µM (top of the series).
Experiment [10] in a line: NF-kB reporter suppression in CF airway cells – cell-based, GFP fluorescence, single concentration, confirmation (AID 602472; in the data active means inhibition above about 40%;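 further: stimulus PAF is a Pseudomonas aeruginosa filtrate and not platelet activating factor; plate controls were DMSO wells with stimulus for no effect and unstimulated DMSO wells for full effect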). Particulars: KKLEB CF airway cells, PAF-induced NF-kB-GFP fluorescence, overnight; at 5 µM; stronger effect = higher value.
Experiment [11] can be described thus: NFkB reporter suppression in cystic fibrosis bronchial cells – cell-based, uHTS hits, panel, cytotoxicity readout, dose response (AID 624344). The settings on record: CF bronchial epithelial cells, PAF-induced NFkB reporter inhibition, with PAF, run 1; at 79 µM (top of the series) unless noted.
Assay in experiment [12]: as above
Particulars: CF bronchial epithelial cells, PAF-induced NFkB reporter inhibition, with PAF, run 2; at 79 µM (top of the series) unless noted.

Experiment [13] addresses Tumor necrosis factor receptor superfamily member 10B (Homo sapiens) (UniProt O14763). The experiment in a line: compound enhancement of TRAIL-induced cell killing – NB7 cells plus caspase-8, luminescence, panel, dose response (AID 652002). The settings on record: NB7 neuroblastoma +caspase-8, TRAIL sensitization, luminescence viability, NB7+Caspase-8, with TRAIL, run 1; at 12.5 µM (top of the series).

Experiment [14] has the same target. The description is as above. Particulars: NB7 neuroblastoma +caspase-8, TRAIL sensitization, luminescence viability, NB7+Caspase-8, with TRAIL, run 2; at 12.5 µM (top of the series).
Assay in experiment [15]: as above
Particulars: NB7 neuroblastoma +caspase-8, no TRAIL, compound-alone cytotoxicity counter-screen, luminescence viability, NB7+Caspase-8, run 1; at 12.5 µM (top of the series) unless noted.

Assay in experiment [16]: as above
Particulars: NB7 neuroblastoma +caspase-8, no TRAIL, compound-alone cytotoxicity counter-screen, luminescence viability, NB7+Caspase-8, run 2; at 12.5 µM (top of the series) unless noted.

The target in experiment [17] is COP9 signalosome complex subunit 5 (Homo sapiens) (UniProt Q92905). The experiment in a line: blockers of CSN-driven cullin deneddylation – biochemical, fluorescence polarization, single concentration, SCF-Nedd8OG substrate, confirmation (AID 720654; in the data active means inhibition above about 50%;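 further: 0% = DMSO with enzyme and 100% = no enzyme wells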). Particulars: Csn5 deneddylation of SCF-Nedd8OG, 90 min, at 16.6 µM, stronger effect = higher value. (In general: Fluorescence polarisation rises when a labelled molecule tumbles more slowly, as on binding a larger partner.)

The target in experiment [18] is 72 kDa type IV collagenase (Homo sapiens) (UniProt P08253). The experiment is described as follows: human MMP-2 inhibitors, single-point check – biochemical, fluorescence, single concentration, counter-screen for CSN deneddylation inhibitor project, confirmation (AID 720655;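 active means corrected plate-normalized z-score of 5 or more, or -5 or less, or inhibition of 15% or more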;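 further: plate controls were DMSO wells with enzyme for no effect and buffer wells lacking MMP-2 for full effect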). The settings on record: recombinant MMP-2, FRET substrate fluorescence, 60 min; at 16.6 µM.

The target of another experiment is Prothrombin (Bos taurus) (UniProt P00735). The experiment in a line: thrombin cleavage blockers, FP readout – biochemical, fluorescence polarization, single concentration, counter-screen for CSN deneddylation inhibitor project, confirmation (AID 720656;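 active means inhibition at or above a set limit, with a fluorescence interference ratio between 0.5 and a set maximum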). Particulars: bovine thrombin cleavage of Ub4-pepOG, at 16.6 µM, stronger effect = higher value.
Chain of Prothrombin (Bos taurus) (P00735 whole entry, looked up): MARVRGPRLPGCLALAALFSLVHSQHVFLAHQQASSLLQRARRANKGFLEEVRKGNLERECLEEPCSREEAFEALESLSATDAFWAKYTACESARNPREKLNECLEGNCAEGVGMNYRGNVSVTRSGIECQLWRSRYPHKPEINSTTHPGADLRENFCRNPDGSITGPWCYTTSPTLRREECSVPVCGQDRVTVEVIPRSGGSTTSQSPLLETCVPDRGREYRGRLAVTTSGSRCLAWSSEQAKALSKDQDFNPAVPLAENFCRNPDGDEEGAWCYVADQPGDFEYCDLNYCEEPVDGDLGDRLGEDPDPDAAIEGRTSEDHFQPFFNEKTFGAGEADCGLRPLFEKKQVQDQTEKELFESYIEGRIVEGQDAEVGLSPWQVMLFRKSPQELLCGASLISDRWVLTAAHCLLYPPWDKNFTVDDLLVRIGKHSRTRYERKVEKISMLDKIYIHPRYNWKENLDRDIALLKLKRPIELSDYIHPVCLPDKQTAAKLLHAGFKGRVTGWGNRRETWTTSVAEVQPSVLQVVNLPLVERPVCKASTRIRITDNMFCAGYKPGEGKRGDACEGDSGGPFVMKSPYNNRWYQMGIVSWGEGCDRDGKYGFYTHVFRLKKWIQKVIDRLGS

Chain of Tumor necrosis factor receptor superfamily member 10B (Homo sapiens) (O14763 whole entry, looked up): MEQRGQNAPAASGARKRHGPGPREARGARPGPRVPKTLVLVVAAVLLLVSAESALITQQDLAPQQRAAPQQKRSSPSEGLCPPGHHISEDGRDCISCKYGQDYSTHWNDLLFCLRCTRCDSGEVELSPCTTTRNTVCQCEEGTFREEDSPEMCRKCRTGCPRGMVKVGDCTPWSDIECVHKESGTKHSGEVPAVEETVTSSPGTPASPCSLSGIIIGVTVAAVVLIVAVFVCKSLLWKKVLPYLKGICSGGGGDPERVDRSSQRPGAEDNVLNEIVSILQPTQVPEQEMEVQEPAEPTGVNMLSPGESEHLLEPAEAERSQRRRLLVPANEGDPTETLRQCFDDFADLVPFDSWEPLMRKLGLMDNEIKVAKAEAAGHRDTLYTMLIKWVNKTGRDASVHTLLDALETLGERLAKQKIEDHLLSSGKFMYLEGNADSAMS
Chain of PEG-3 (Q6IN02 whole entry, looked up): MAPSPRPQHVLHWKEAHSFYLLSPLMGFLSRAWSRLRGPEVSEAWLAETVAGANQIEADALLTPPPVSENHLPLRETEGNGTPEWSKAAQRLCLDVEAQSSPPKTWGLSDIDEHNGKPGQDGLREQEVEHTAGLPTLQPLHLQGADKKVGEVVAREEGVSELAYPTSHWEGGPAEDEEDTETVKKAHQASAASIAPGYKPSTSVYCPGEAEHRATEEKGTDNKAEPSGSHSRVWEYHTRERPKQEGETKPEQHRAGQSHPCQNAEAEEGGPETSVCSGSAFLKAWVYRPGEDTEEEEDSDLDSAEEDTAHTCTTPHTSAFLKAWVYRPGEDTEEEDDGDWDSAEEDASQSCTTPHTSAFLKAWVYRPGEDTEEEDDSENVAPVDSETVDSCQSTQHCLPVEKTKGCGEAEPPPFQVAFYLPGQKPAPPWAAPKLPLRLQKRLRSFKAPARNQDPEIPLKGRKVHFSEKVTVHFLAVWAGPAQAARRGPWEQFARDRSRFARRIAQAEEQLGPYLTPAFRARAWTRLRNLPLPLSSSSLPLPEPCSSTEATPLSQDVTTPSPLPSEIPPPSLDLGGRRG
Chain of COP9 signalosome complex subunit 5 (Homo sapiens) (Q92905 whole entry, looked up, one chain of several): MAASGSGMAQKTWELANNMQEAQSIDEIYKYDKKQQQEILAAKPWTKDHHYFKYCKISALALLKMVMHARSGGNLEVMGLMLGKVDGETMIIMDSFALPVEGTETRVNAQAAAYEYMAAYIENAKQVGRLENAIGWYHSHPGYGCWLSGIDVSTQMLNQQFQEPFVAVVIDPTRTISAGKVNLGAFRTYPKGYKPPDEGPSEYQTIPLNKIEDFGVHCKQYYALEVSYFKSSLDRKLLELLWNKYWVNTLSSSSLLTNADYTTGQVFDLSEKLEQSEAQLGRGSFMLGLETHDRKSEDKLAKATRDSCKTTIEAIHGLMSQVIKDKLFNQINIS
Chain of 72 kDa type IV collagenase (Homo sapiens) (P08253 whole entry, looked up): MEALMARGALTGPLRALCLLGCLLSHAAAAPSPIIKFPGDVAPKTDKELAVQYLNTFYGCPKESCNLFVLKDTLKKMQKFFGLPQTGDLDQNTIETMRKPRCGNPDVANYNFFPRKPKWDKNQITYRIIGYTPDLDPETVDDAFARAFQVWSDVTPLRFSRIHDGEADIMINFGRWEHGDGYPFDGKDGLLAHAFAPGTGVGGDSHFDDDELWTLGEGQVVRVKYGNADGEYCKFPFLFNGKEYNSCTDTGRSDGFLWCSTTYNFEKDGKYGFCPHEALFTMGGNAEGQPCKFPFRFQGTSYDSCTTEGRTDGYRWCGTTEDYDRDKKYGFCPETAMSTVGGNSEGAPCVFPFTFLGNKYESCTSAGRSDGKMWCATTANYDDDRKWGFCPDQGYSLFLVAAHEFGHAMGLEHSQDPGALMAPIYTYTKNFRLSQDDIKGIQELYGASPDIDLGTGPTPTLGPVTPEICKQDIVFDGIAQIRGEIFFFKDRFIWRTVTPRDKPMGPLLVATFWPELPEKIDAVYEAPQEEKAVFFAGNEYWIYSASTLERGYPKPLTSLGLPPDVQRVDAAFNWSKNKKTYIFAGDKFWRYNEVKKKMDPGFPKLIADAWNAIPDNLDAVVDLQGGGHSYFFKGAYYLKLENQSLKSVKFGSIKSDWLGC

Regarding `CCOc1ccc2nc(N(CCCN(C)C)C(=O)c3ccc(C(=O)c4ccccc4)cc3)sc2c1`, the inhibition in [1] is 97.7% (active); with PEG-3 [2], 102%; with PEG-3 [3], 101%. The activity in experiment [4] is 87.4%; in experiment [5], 98.2%.
As to `Cc1ccc(OCC(=O)c2cc(C)n(Cc3ccco3)c2C)c([N+](=O)[O-])n1`, the inhibition is 71.5% (active) in experiment [1]; 64.6% (active) in experiment [6]; 82.9% (active) in [7]; 58% in the experiment with PEG-3 [2]; 62.9% in the experiment with PEG-3 [3]; -20.4% in the experiment on Rat fibroblasts (CREF) [8]. Also, the inhibition in the experiment on Rat fibroblasts (CREF) [9] is -12.2%.
For the molecule `C=CC[C@@H](CC(=O)N[C@@H](CO)Cc1ccccc1)C(=O)N[C@H](COC(=O)[C@H](CC=C)CC(=O)OC(C)(C)C)Cc1ccccc1`, the inhibition in [1] is 6.88% (inactive).
The same measure, in the same setting: to `NS(=O)(=O)c1ccc(N=Nc2c(O)[nH]c3ccc(Br)cc23)cc1` belongs 0.42% (inactive).
On to `CCCCNc1c(-c2cccc(Sc3ccc(OC)cc3)c2)nc2ccccn12`, for which the inhibition in experiment [1] was 95.6% (active); with PEG-3 [2], 94.7%; with PEG-3 [3] it was 81.9%.
For `COc1ccc(NC(=O)c2sc3nc(C)nc(N4CCN(c5ccccn5)CC4)c3c2C)c(OC)c1`, in experiment [10], the inhibition was 38.6% (inactive).
`CN(Cc1ccccc1F)C(=O)C(Cc1ccccc1)NC(=O)c1ccccc1` (stereo not given): the results for the inhibition (in [1]; with PEG-3 [2]; with PEG-3 [3]) were 48.7% (active), 98.9% and 95.1%, respectively.
On the same counts, the results for `CCn1cc(CN2CCC(C(=O)Nc3cccc(-c4cccc(Cl)c4)c3)CC2)cn1` are 94.5% (active), 99.1% and 98.3%.
Regarding `c1ccc(C(=NNc2nc3ccccc3s2)c2ccccn2)cc1`, the inhibition in experiment [1] was 61% (active); with PEG-3 [2], 101%; in the experiment with PEG-3 [3], 102%.
As for `Oc1ccc2ccccc2c1N=Nc1nccs1`, the inhibition in experiment [1] is 82.7% (active).
For `CSc1nc(N)c(C#N)c(-c2ccccc2Cl)c1C#N`, the inhibition in [1] is 70.6% (active).
On to `COc1ccc(CN(C)C(=O)c2cc(-c3ccc(C)cc3C)nc3ccccc23)c(OC)c1OC`, for which the inhibition in experiment [1] was 75.2% (active); in experiment [10], 61.6% (active); with PEG-3 [2] it was 102%; with PEG-3 [3] it was 102%; in experiment [11], 103%; in experiment [12], 111%.
Regarding `Cc1c(C)c2ccc(OCC(=O)N3CCN(c4cccc(Cl)c4)CC3)cc2oc1=O`, the inhibition in experiment [10] was 10.3% (inactive).
For the molecule `COc1ccc(-c2cc(C(=O)N(C)Cc3ccc(OC)c(OC)c3OC)c3ccccc3n2)cc1OC`, the inhibition is 60.4% (active) in experiment [1], 68.7% with PEG-3 [2] and 72.5% with PEG-3 [3].
Take `CC1(C)O[C@@H]2CC3C4C[C@H](F)C5=CC(=O)C=CC5(C)C4C(O)CC3(C)[C@]2(C(=O)CO)O1` (stereo not given in full): in experiment [10], the inhibition was 27.4% (inactive).
Turning to `Cc1ccc(-c2nc3ccccc3[nH]2)cc1NC(=O)c1sc2ccccc2c1Cl`, in [1], the inhibition was -5.64% (inactive).
As to `Cc1ccc(C)c(S(=O)(=O)N2CCN(c3ncnc4sccc34)CC2)c1`, the inhibition in experiment [1] is 69.5% (active); in the experiment with PEG-3 [2], 90.1%; in the experiment with PEG-3 [3], 91.3%; with Rat fibroblasts (CREF) [8], 13.9%; in the experiment with Rat fibroblasts (CREF) [9], 74.8%. The activity in experiment [4] worked out at 68.5%; in experiment [5], 69%.
On to `COc1ccc(OC)c(Cc2cnc3nc(N)nc(N)c3c2C)c1`, for which the inhibition in experiment [1] is 66.8% (active); in the experiment with PEG-3 [2] it was 88.7%; with PEG-3 [3] it was 86.7%.
Turning to `Cc1ccc([C@H]2C[C@H](O)[C@@H](n3cc(COC(=O)c4ccccc4)nn3)CN2CC2CCCCC2)cc1`, the inhibition in experiment [10] is -29.2% (inactive).
In the case of `CCCc1cc(=O)n2[nH]c(C)c(-c3ccc(Cl)cc3)c2n1`, the inhibition in experiment [1] was 51.5% (active); with PEG-3 [2], 94%; with PEG-3 [3] it was 88.7%.
Regarding `CN1OC[C@@H]2CN(S(=O)(=O)c3cccc(C(F)(F)F)c3)[C@H](c3ccc(-c4cc5ccccc5o4)cc3)C[C@@H]21`, the inhibition is 52.7% (active) in experiment [1]; 46.4% (active) in experiment [6]; 75.2% (active) in experiment [7]; 60% in the experiment with PEG-3 [2]; 73.1% in the experiment with PEG-3 [3]; 17% in the experiment with Rat fibroblasts (CREF) [8]. For the same molecule, the inhibition in the experiment on Rat fibroblasts (CREF) [9] is 24.5%.
As to `CC(C)c1ccc2c(c1)c(SC(C)(C)C)c(CC(C)(C)C(=O)O)n2Cc1ccc(Cl)cc1`, the inhibition in [10] is 41.5% (active).
Regarding `O=C(Nc1ccc2oc(-c3ccc4ccccc4c3)nc2c1)c1cccs1`, in [10], the inhibition was 38.7% (inactive).
For `O=c1[nH]c(=S)[nH]c(O)c1/C=C1\C=Nc2ccccc21`, the inhibition in [1] was 47.7% (active); in the experiment with PEG-3 [2], 73%; with PEG-3 [3] it was 100% [run 2, dose range 1, at 50 µM].
`Cc1c(C(=O)Nc2cccc(Cl)c2)cn2c(nc3ccccc32)c1C#N`: in experiment [1], the inhibition was 10.5% (inactive).
In the case of `COc1cccc2c1C(=O)c1c(O)c3c(c(O)c1C2=O)CC(O)(C(C)=NNC(=O)c1ccc(Cl)c(Cl)c1)CC3OC1CC(N)C(O)C(C)O1` (stereo not given), the inhibition is 96.6% (active) in [1]; 102% with PEG-3 [2]; 101% in the experiment with PEG-3 [3]; 99.3% in the experiment with Rat fibroblasts (CREF) [8]; 98.6% in the experiment with Rat fibroblasts (CREF) [9].
`COc1ccc2sc(-c3ccc(S(C)(=O)=O)cc3)c(C#Cc3cncn3C)c2c1`: the inhibition in [1] was 51.8% (active); with PEG-3 [2] it was -25.4%; in the experiment with PEG-3 [3] it was 60.8% [run 2, dose range 1, at 50 µM]. Further, the activity worked out at 66.7% in [4] and 34.3% in experiment [5]. Moreover, the activity, % sensitization in [13] is 13.3%; in [14] it was 10.2%; in experiment [15], -20.9%; in experiment [16] it was -2.18%.
On to `COc1ccc2c(c1)c(=Cc1ccc(N(C)C)cc1)c1cc(-c3ccccc3)[n+](C)n12`, for which the inhibition in [1] was 97.8% (active); in experiment [17], 65% (active); in [18] it was 81.7% (active); with Prothrombin (Bos taurus), 67.8% (active); with PEG-3 [2], 102%; with PEG-3 [3], 102%. Further, the inhibition was 99.5% in the experiment on Rat fibroblasts (CREF) [8] and 100% in the experiment with Rat fibroblasts (CREF) [9].
